These entries were drawn from the full list.
aSyn UTR act – Activators via SNCA 5'UTR binding, MLPCN; alpha-synuclein 5'UTR reporter, activators screen; activity score, % (tested at 7.5 µM), hits read low; 300,000 tested, 7.1% active; in the data active means activity score below about -60%
Of the large screens only hits and unclear results are named; the others gave an inactive call.

O=C(Nc1nc2ccc([N+](=O)[O-])cc2s1)C1CCCO1 (stereo not drawn)	aSyn UTR act -153
COc1ccc(/C(O)=C/c2nc3ccccc3n(-c3ccccc3)c2=O)cc1	aSyn UTR act -84.3
Cc1ccc2nc(-c3ccsc3)c(NC3CCCC3)n2c1	aSyn UTR act -64
COc1cc(/C=N/n2cnnc2)ccc1OCCSc1ccc(C)cc1	aSyn UTR act -78.1
O=C(CCSc1ccc(Cl)cc1)N1CCOCC1	aSyn UTR act -69
COC(=O)c1ccc(NC(=O)c2ccc3nc(C)sc3c2)cc1	aSyn UTR act -179.8
Cc1cc(-n2c(C)cc(C(=O)COc3ccccc3[N+](=O)[O-])c2C)no1	aSyn UTR act -67.5
N#C/C(=C\c1ccccc1O)C(=O)Nc1cccnc1	aSyn UTR act -107
Cc1ccc(N/C=C(/C#N)c2ccsc2)cc1	aSyn UTR act -174.9
COc1cccc(N2CCN(C(=O)c3ccc4nc(N5CCCCC5)sc4c3)CC2)c1	aSyn UTR act -153.0
CCCCOC(=O)c1ccc(Nc2ncnc3nc[nH]c23)cc1	aSyn UTR act -118.2
CC(/C=N/N1CCN(c2ccccc2)CC1)=C\c1ccco1	aSyn UTR act -101
Fc1ccc(-n2nnc(-c3cccnc3)n2)cc1	aSyn UTR act -89
O=C1c2ccccc2C(=O)N1CCCOc1ccccc1	aSyn UTR act -62
O=C(Nc1ccc2nc(-c3ccccc3)[nH]c2c1)c1cccs1	aSyn UTR act -103
CCN1CCN(c2cc(C)c3cc(NC(=S)N4CCCCC4)ccc3n2)CC1	aSyn UTR act -85
COc1cccc(-c2nnc(NC(=O)c3cccs3)s2)c1	aSyn UTR act -119
CCN1CCN(CCCNC(=O)c2ccc(/C=C3/Oc4ccccc4N(Cc4cccc(C)c4)C3=O)cc2)CC1	none
COc1cccc(-c2cc(C(=O)NC3CCCC3)no2)c1	aSyn UTR act -115
CNC(=S)N/N=C/c1c(C)nn(-c2ccccc2)c1Cl	aSyn UTR act -88.6
COCC(=O)Nc1ccc(OCc2ccccc2)cc1	aSyn UTR act -78.6
Cc1nnc(NC(=O)c2ccc3ccccc3n2)s1	aSyn UTR act -151.9
O=C(c1cc2cc3ccc(Cl)cc3nc2o1)N1CCCCCC1	aSyn UTR act -94.8
CCn1c(SCC(=O)Nc2ccc(C)cc2)nc(O)cc1=O	aSyn UTR act -71
Cc1ccc(SC[C@H](c2ccccc2)N2CCN(C)CCC2=O)cc1	aSyn UTR act -138
CC1(C(=O)N2CCN(Cc3ccccc3Cl)CC2)CC1(Cl)Cl (stereo not drawn)	aSyn UTR act -70.6
Cc1cc(Cl)ccc1OCC(=O)Nc1cccnc1	aSyn UTR act -108
c1ccc(-c2csc(N3CCOCC3)n2)cc1	aSyn UTR act -145
O=C(Nc1ccc(-c2nc3ccccc3[nH]2)cc1)c1ccc2c(c1)OCO2	aSyn UTR act -102
Cc1ccc(/C=C2\SC(=S)N(CCC(=O)N3CCOCC3)C2=O)cc1	aSyn UTR act -63.8
COc1cccc(Nc2ncnc3nc[nH]c23)c1	aSyn UTR act -83.4
COc1cc(CNc2ccc3[nH]c(=O)[nH]c3c2)ccc1OCc1ccc(F)cc1	aSyn UTR act -91.2
Cc1ccc2nc(-c3ccc(NC(=O)CSc4ccccc4)cc3)[nH]c2c1	aSyn UTR act -98
Cc1ccc(NC(=O)c2nc3nccc(C)n3n2)c(C)c1	aSyn UTR act -64
CC(C)Oc1cccc(C(=O)Nc2ccc(N3CCN(C)CC3)cc2)c1	aSyn UTR act -76
CCOC(=O)c1ccc(NC(=O)C2C3CCC(C3)C2C(=O)O)cc1 (stereo not drawn)	aSyn UTR act -62
O=C(Nc1ccc(Cl)cc1Cl)NC1CCCC1	aSyn UTR act -74
N/C(=N\OC(=O)c1ccccc1Cl)c1cccnc1	aSyn UTR act -167.7
Cc1cc(N/N=C\c2ccccc2)nc(-c2ccccc2O)n1	aSyn UTR act -138
COc1ccc2c(c1)O/C(=C\c1sccc1C)C2=O	aSyn UTR act -198
O=C(N/N=C/c1ccc[nH]1)c1ccc(Cl)cc1	aSyn UTR act -121
O=C(CCN1CCN(c2ccccc2)CC1)N/N=C/c1ccccc1O	none
CC(=O)NC(c1ccco1)c1ccc2cccnc2c1O (stereo not drawn)	none
CCN(CCO)c1ccc(N=Nc2cc(C)[nH]n2)cc1	none
CCOC(=O)C1=C(c2ccccc2)OC(N)=C(C#N)C1C(C)C (stereo not drawn)	aSyn UTR act -103
Cc1ccc(CN=c2c([N+](=O)[O-])nn(-c3ccc(Cl)cc3)n2O)cc1	aSyn UTR act -68.9
CC(C)=NNc1nc(-c2ccccc2)cs1	aSyn UTR act -182
O=C(CCCc1ccccc1)NC12CC3CC(CC(C3)C1)C2	aSyn UTR act -151
O=C(Nc1ccc(-c2noc(-c3ccccc3F)n2)cc1)c1cccs1	aSyn UTR act -77
Clc1ccccc1-c1nc(-c2ccccc2)n[nH]1	aSyn UTR act -214
Cc1cc(N2CCOCC2)ccc1/C=C\[N+](=O)[O-]	aSyn UTR act -100.8
c1ccc(Nc2nc(-c3ccccc3)ns2)cc1	aSyn UTR act -144.2
COc1ccc(/C(N)=N/OC(=O)c2cccc([N+](=O)[O-])c2C)cc1	aSyn UTR act -113.1
O=C(N/N=C1\CCCc2ccccc21)c1ccccc1Cl	aSyn UTR act -132.5
CC(=C/c1ccccc1)/C=N/NC(=O)c1cccs1	aSyn UTR act -90
Cc1ccc(NC(=O)c2cnccn2)cc1C	aSyn UTR act -72
N/C(=N\N=C\c1cccc([N+](=O)[O-])c1)c1nonc1N	aSyn UTR act -150.3
N#C/C(=C\c1ccc([N+](=O)[O-])cc1)c1nc(C2CC2)cs1	aSyn UTR act -84
Cc1ccc(OCC(=O)O/N=C(\N)c2cccnc2)cc1	aSyn UTR act -88.1
CC(/C=N/NC(=O)c1cccnc1)=C\c1ccco1	aSyn UTR act -103
CC1(C)C2C/C(=N\O)C(C)(/[N+]([O-])=C/c3cccc([N+](=O)[O-])c3)CC21 (stereo not drawn)	aSyn UTR act -62.4
COc1ccccc1C1CC(=O)Nc2cc(C)c(C)cc21 (stereo not drawn)	none
CCOc1ccc(-c2cc(C(=O)N/N=C(\C)c3cccnc3)c3ccccc3n2)cc1	aSyn UTR act -91.7
Cc1ccc(/C=N/NC(=O)c2ccc3ccccc3c2)s1	aSyn UTR act -132
C/C(=N\NC(=O)c1ccccc1O)c1ccc(Br)s1	aSyn UTR act -161.9
CN1CCN(c2ccc(-c3ccc4ccccc4n3)cc2)CC1	none
C/C(=N\Nc1ccc([N+](=O)[O-])cc1)c1ccco1	aSyn UTR act -179.5
CCOc1ccc(-c2ccc(SC)nn2)cc1	none
Cn1c(NC(=O)CCc2ccccc2)cc(=O)n(C)c1=O	aSyn UTR act -186.0
O=C(COc1ccc(Cl)cc1Cl)NC(=O)N1CCCCC1	aSyn UTR act -121
COc1ccc2nc(N3CCN(C(=O)C4COc5ccccc5O4)CC3)sc2c1 (stereo not drawn)	aSyn UTR act -125.3
COc1ccc(NC(=O)/C=C/c2cccc(F)c2)cn1	aSyn UTR act -196.1
COc1ccccc1C1=NC(c2ccc(C)cc2)N=C1C (stereo not drawn)	aSyn UTR act -77.8
O=C(COC(=O)c1ccccc1[N+](=O)[O-])c1ccc(C2CCCCC2)cc1	aSyn UTR act -76
CCOc1cc(NC(=S)N2CCC(C(N)=O)CC2)c(C(=O)OC)cc1OCC	none
Cc1ccc(-c2nc(C#N)c(NCCc3ccccn3)o2)cc1	aSyn UTR act -151
COc1cccc(OCc2nc3ccccc3[nH]2)c1	aSyn UTR act -136.9

Compound activity as filed in PubChem.
